Assay results published in PubChem BioAssay (NCI).
Compounds without any hit were thinned out: in the full panel of roughly 83,000, 20% have a hit.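 The test compound was applied at a single concentration to cells in 96-well plates for 48 hours, and percent growth was recorded.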 Active and inactive are the calls of the source. Rule for the calls: active = growth percent below 10; inactive = the rest.

Experiments:
Assay in all cases: NCI-60 one-dose screen, 48 h (100 = growth as untreated, 0 = no growth, -100 = all killed)
Conditions in all cases: 10 µM unless noted
T-47D breast = test system: T-47D breast
BT-549 breast = test system: BT-549 breast
MDA-MB-435 melanoma = test system: MDA-MB-435 melanoma
SW-620 colon = test system: SW-620 colon
MCF7 breast = test system: MCF7 breast
HCT-116 colon = test system: HCT-116 colon
HCC-2998 colon = test system: HCC-2998 colon
KM12 colon = test system: KM12 colon

Measured: growth

CCCC[N+](C)(N)CCCC
inactive: T-47D breast 87.9% | BT-549 breast 90.9% | MDA-MB-435 melanoma 102% | SW-620 colon 101% | MCF7 breast 97.7% | HCT-116 colon 97.7% | HCC-2998 colon 111% | KM12 colon 105%

CCOC(=O)c1csc(-c2ccc(COC(=O)c3ccccc3)o2)n1
inactive: T-47D breast 102% | BT-549 breast 116% | MDA-MB-435 melanoma 101% | SW-620 colon 112% | MCF7 breast 92.9% | HCT-116 colon 99.8% | HCC-2998 colon 105% | KM12 colon 112%

c1ccc2[nH]c(-c3ccc(OCCCCCOc4ccc(-c5nc6ccccc6[nH]5)cc4)cc3)nc2c1
active: T-47D breast -60.3% | BT-549 breast -13.5% | MDA-MB-435 melanoma 8.59% | SW-620 colon -3.03% | MCF7 breast -39.3% | HCT-116 colon -21.8%
inactive: HCC-2998 colon 14.8% | KM12 colon 23.5%

CCN(CC)CCNc1ncnc2c1cnn2-c1ccc(Cl)cc1
inactive: T-47D breast 65% | BT-549 breast 95.1% | SW-620 colon 63% | MCF7 breast 75% | HCT-116 colon 77.8% | HCC-2998 colon 82.7% | KM12 colon 67.5%
active: MDA-MB-435 melanoma -34.8%

COc1ccc(C(=O)c2no[n+]([O-])c2C(=O)c2ccc(OC)cc2)cc1
inactive: T-47D breast 24.7% | BT-549 breast 50.3% | MDA-MB-435 melanoma 44.3% | MCF7 breast 30.9% | HCC-2998 colon 110% | KM12 colon 102%
active: SW-620 colon -82.9% | HCT-116 colon -98.1%

O=Nc1c(-c2c(O)[nH]c3cc(Br)ccc23)[nH]c2ccccc12
inactive: BT-549 breast 40% | MDA-MB-435 melanoma 31.4%
active: T-47D breast -31.1% | SW-620 colon -92.5% | MCF7 breast -40% | HCT-116 colon -67.3% | KM12 colon -89.9%

CCOC(=O)CNS(=O)(=O)CC(=O)c1ccccc1
inactive: T-47D breast 91.9% | BT-549 breast 86.4% | MDA-MB-435 melanoma 99.7% | SW-620 colon 110% | HCT-116 colon 103% | HCC-2998 colon 92.2% | KM12 colon 108%

Oc1ccccc1\C=N/N=C/C=C/c1ccccc1
inactive: T-47D breast 76.9% | BT-549 breast 91.4% | MDA-MB-435 melanoma 105% | SW-620 colon 106% | MCF7 breast 81.4% | HCC-2998 colon 95.3% | KM12 colon 92.8%

CC(=O)Nc1nc(C)c(C(=O)N/N=C/c2cccs2)s1
inactive: T-47D breast 67.8% | BT-549 breast 120% | MDA-MB-435 melanoma 111% | SW-620 colon 94.2% | MCF7 breast 75.7% | HCC-2998 colon 114% | KM12 colon 116%

COc1cc2cc3cc4cc(OC)c(OC)cc4c(C)[n+]3cc2cc1OC (tested in a mixture with another compound)
inactive: T-47D breast 91.7% | BT-549 breast 85.5% | MDA-MB-435 melanoma 71% | SW-620 colon 83.2% | MCF7 breast 67.6% | HCC-2998 colon 102% | KM12 colon 80.4%

CCCCCC(=C/c1ccccc1)/C=N/N=C(N)N
inactive: BT-549 breast 46.6%
active: T-47D breast -34.3% | MDA-MB-435 melanoma -80% | MCF7 breast -69.6% | HCT-116 colon -56.6% | HCC-2998 colon -79%

CCOc1nc(-c2ccccc2)cc2c(O)c(C(=O)N/N=C/c3ccccc3O)[nH]c(=O)c12
inactive: T-47D breast 94% | BT-549 breast 97.8% | MDA-MB-435 melanoma 113% | SW-620 colon 74.9% | MCF7 breast 72.8% | HCT-116 colon 88.3% | KM12 colon 80.6%

Cc1ccc(C(=O)C(Br)C(Br)c2ccccc2)cc1 (configuration not stated)
inactive: T-47D breast 71.5% | BT-549 breast 104% | MDA-MB-435 melanoma 99.8% | SW-620 colon 27.8% | MCF7 breast 25.7% | HCC-2998 colon 116% | KM12 colon 99.1%

CCCCCCCCCCN1CC2CCCCC2C1 (configuration not stated)
inactive: T-47D breast 56.7% | BT-549 breast 69% | MDA-MB-435 melanoma 91.3% | SW-620 colon 74.2% | MCF7 breast 65% | HCC-2998 colon 82.9% | KM12 colon 65.3%

C[C@@H](c1ccc2c(c1)[nH]c1ccc(Cl)cc12)c1nc2ccccc2[nH]1
inactive: T-47D breast 62.3% | BT-549 breast 83.4% | MDA-MB-435 melanoma 103% | SW-620 colon 95.2% | MCF7 breast 27.6% | HCT-116 colon 93.5% | HCC-2998 colon 100% | KM12 colon 90.7%

O=C(Cc1ccccc1[N+](=O)[O-])c1ccc2c(c1)OCO2
inactive: T-47D breast 94.4% | BT-549 breast 92.1% | MDA-MB-435 melanoma 102% | SW-620 colon 99% | MCF7 breast 96.5% | HCC-2998 colon 116% | KM12 colon 107%

COc1cc(/C=C/C(=O)c2ccc(F)cc2)ccc1OCCCCOc1cc2c(cc1OC)C(=O)N1CCCC1C=N2 (configuration not stated)
active: T-47D breast 1.74% | BT-549 breast -49.9% | MDA-MB-435 melanoma -71% | SW-620 colon -59% | MCF7 breast -19.5% | HCC-2998 colon -87.5% | KM12 colon -64.1%

NNC(=O)CNc1ccc2ccccc2c1
inactive: T-47D breast 108% | BT-549 breast 93.4% | MDA-MB-435 melanoma 111% | SW-620 colon 99.8% | MCF7 breast 102% | HCT-116 colon 107% | HCC-2998 colon 140% | KM12 colon 97.2%
